# JMJD2A Tudor – qHTS Assay for Inhibitors of JMJD2A-Tudor Domain; Lysine-specific demethylase 4A (Homo sapiens), O75164; AlphaScreen JMJD2A-Tudor / H3K4me3 peptide binding; Potency, µM (top dose mostly 114 µM), usual class: inhibitors; 390,000 tested, 4.4% active; AID 504339, 2011; also: nearly all actives have a fitted effect of over 50% in size
# VDR inhibitor – Inhibitors of the vitamin D receptor (VDR): qHTS. 400,000 tested, 0.93% active. Potency, µM, hits mostly inhibitors. Vitamin D3 receptor (Homo sapiens), P11473. VDR-SRC2-3 peptide fluorescence polarization, 2 h
# Target sequence (P11473 whole entry, looked up): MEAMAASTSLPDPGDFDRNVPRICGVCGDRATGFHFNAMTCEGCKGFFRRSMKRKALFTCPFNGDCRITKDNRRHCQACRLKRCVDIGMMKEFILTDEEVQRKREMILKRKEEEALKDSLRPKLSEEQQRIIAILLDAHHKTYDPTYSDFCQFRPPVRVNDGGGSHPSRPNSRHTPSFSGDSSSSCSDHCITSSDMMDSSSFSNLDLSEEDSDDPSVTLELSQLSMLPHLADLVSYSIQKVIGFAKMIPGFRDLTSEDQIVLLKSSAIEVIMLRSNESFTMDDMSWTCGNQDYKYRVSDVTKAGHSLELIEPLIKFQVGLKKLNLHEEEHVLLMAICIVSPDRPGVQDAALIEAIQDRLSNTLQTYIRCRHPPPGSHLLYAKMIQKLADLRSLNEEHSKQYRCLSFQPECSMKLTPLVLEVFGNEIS
#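 After 23 nl compound addition and a short centrifugation, plates sat for 2 hours at ambient temperature; polarization of fluorescence then indicated loss of VDR binding to peptide SRC2-3.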
# PLK1 PBD block – qHTS for Inhibitors of PLK1-PDB (polo-like kinase 1 - polo-box domain): Primary Screen | Serine/threonine-protein kinase PLK1 (Homo sapiens), P53350 | Plk1 PBD binding of FITC phosphopeptide, fluorescence polarization | Potency, µM, hits mostly inhibitors | 360,000 tested, 2.8% active | AID 720504, 2013; also: series mostly up to about 57 µM; nearly all actives have a fitted effect of over 65% in size
# HP1b chromo inh – HTS for Inhibitors of HP1-beta Chromodomain Interactions with Methylated Histone Tails | AlphaScreen HP1-beta / biotin-H3K9me3 peptide binding | Potency, µM (top dose mostly 114 µM), most hits filed as inhibitors | 390,000 tested, 0.56% active | AID 540317, 2011; also: nearly all actives have a fitted effect of over 70% in size
# Target sequence (P83916 whole entry, looked up): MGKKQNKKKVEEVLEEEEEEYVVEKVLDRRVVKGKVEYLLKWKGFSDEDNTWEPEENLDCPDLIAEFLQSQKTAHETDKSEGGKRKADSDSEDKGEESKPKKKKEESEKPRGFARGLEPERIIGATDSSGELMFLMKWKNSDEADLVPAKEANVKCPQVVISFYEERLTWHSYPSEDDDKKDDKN
#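 Compound inhibition of the preformed complex between 50 nM HP1-beta and 50 nM biotinylated H3K9me3 peptide was read by AlphaScreen. Buffer was PBS pH 7.4 with 0.01% Tween-20. Incubations ran 30 min at room temperature, with 10 ug/mL donor/acceptor beads.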
# L3MBTL1 block – qHTS Assay for the Inhibitors of L3MBTL1; Potency, µM (highest dose often 57.1 µM), most hits filed as inhibitors; AlphaScreen L3MBTL1–H3K9me1 peptide binding; 230,000 tested, 0.66% active; also: nearly all actives have a fitted effect of over 60% in size
#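 L3MBTL1 50 nM + b-AHA-H3(1-15)K9me1 75 nM, 30 min RT; compound added, 30 min RT; streptavidin donor/Ni-chelate acceptor beads 10 ug/mL each final, 30 min RT dark; AlphaScreen read.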
# BAZ2B inh – qHTS Assay for Inhibitors of BAZ2B | Bromodomain adjacent to zinc finger domain protein 2B (Homo sapiens), Q9UIF8 | AlphaScreen BAZ2B-H3K14Ac peptide displacement | Potency, µM (doses to about 114 µM), most hits filed as inhibitors | 360,000 tested, 4.4% active; also: nearly all actives have a fitted effect of over 60% in size
#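 BAZ2B (50 nM) with biotin-H3(5-23)K14Ac peptide (50 nM) in PBS pH 7.4, 0.01% Tween-20, preformed 30 min, then compound 30 min at room temperature; top concentration 110uM. AlphaScreen streptavidin donor/nickel chelate acceptor beads (10 ug/mL final), 20 min dark, signal read.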
# Hits are given with their value; 0 = inactive; ? = inconclusive; - = no result given; [ ] = remark or other dose. The list is not random: actives were taken first. Their share in the collection is about 6.9%. Calls follow the shape of the dose curve; as a rule, active = well fitted curve in the direction sought with a large enough effect; inconclusive = small, poorly fitted or top-dose-only effect, or another doubt; inactive = no such curve, though single readings can be large; an effect the other way counts as inactive or inconclusive.
SMILES,JMJD2A Tudor,VDR inhibitor,PLK1 PBD block,HP1b chromo inh,L3MBTL1 block,BAZ2B inh
O=S(=O)(NCC1CC1)c1cccc(S(=O)(=O)N2CCCC2)c1,0,0,0,0,-,0
Cc1nnc(SCC(=O)c2ccc(Cl)cc2)n(N)c1=O,0,20µM,0,0,0,0
CCOc1ccc(CNn2cnnc2)cc1,?,?,26.7µM,?,0,0
CCC(C)N(C(=O)COC(=O)c1ccc(N)c([N+](=O)[O-])c1)C1CCS(=O)(=O)C1 (stereo not drawn),-,-,0,-,-,-
CCOCC(=O)Nc1nnc(Cc2ccc(OC)c(OC)c2)s1,0,0,27µM,0,0,0
COc1ccc(-c2nc3cccc(C)n3c2Nc2ccc(C)cc2)cc1,40µM,0,-,0,-,-
O=C1NN(c2ccc(F)cc2)C(=O)/C1=C/c1cccs1,0,?,0,0,0,0
CCOC(=O)c1ccc(NC(=O)CN(C)S(=O)(=O)c2ccc(Br)s2)cc1,0,0,0,0,0,0
COc1cc(/C=N/N2CCN(C3c4ccccc4-c4ccccc43)CC2)cc(OC)c1O,?,0,0,0,0,11.2µM
CCN(C(=O)C1CCN(S(=O)(=O)c2ccc3c(c2)CCCN3C(=O)C2CCC2)CC1)c1cccc(C)c1,0,0,-,0,-,0
CCOC(=O)c1cc(C#N)c(SCC(=O)Nc2ccc(C(C)=O)cc2)[nH]c1=O,0,0,0,0,0,0
COc1ccccc1-n1c(C)cc(/C=C2\C(=N)N3N=C(CC(=O)N4CCOCC4)SC3=NC2=O)c1C,0,0,0,0,-,50µM
COC1OC2COC(c3ccccc3)OC2C(O)C1O (stereo not drawn),-,0,-,-,-,-
Cc1ccc(C)c(NC(=O)CN(C)C(=O)c2cc3ccccc3oc2=O)c1,0,0,0,0,0,-
COc1ccc(OC)c(C(c2nnnn2C2CCCC2)N2CCN(c3ccccc3)CC2)c1 (stereo not drawn),56µM,0,0,0,0,50µM
Cc1nn(C(C)c2n[nH]c(=S)n2-c2ccc(F)cc2)c(C)c1[N+](=O)[O-] (stereo not drawn),25.1µM,0,0,0,0[11.4 µM],0
O=S(=O)(c1ccc2c(c1)OCCO2)N1CCC(n2nnc3cc(F)ccc32)CC1,0,0,21.2µM,0,0,0
Brc1cccc(-c2nn(-c3ccccc3)c3c2cnc2cc4c(cc23)OCO4)c1,0,0,-,0,-,-
COc1cc(/C=C2\C(=O)NN(c3ccccc3)C2=O)ccc1OCC(N)=O,-,-,-,-,0,0
N=C(N)SCCN=C(N)N,-,0,-,-,-,-
CCn1c(CSCc2ccc(Cl)cc2)n[nH]c1=S,56.2µM,0,0,0,-,0
Cc1ccc(Sc2nc3ccc(C)cn3c(=O)c2/C=N/O)cc1,0,0,0,0,0,0
O=C(Nc1c(-c2ccc3c(c2)OCO3)[nH][nH]c1=O)c1ccccc1,-,-,13.4µM,-,-,-
O=C(CSc1nc2nc(-c3cccs3)cc(C(F)(F)F)c2c(=O)[nH]1)Nc1c(F)c(F)c(F)c(F)c1F,0,0,33.6µM,0,0,0
CC(C)=CC(=O)Nc1ccc(S(=O)(=O)Nc2onc(C)c2C)cc1,0,0,0,0,0,0
SMILES,JMJD2A Tudor,VDR inhibitor,PLK1 PBD block,HP1b chromo inh,L3MBTL1 block,BAZ2B inh
CCN(CC)S(=O)(=O)c1ccc(O)c(NC(=O)c2ccc(N3CCOCC3)c([N+](=O)[O-])c2)c1,0,?,21µM,?,0,0
COc1cc(OC)c2c(c1C(CCN1CCCC(C)C1)c1ccc(N(C)C)cc1)OC(=O)CC2c1ccc(N(C)C)cc1 (stereo not drawn),8.91µM,0,-,?,-,-
Cc1cccn2c(=O)c3cc(C(N)=S)c(=N)n(CCCOC(C)C)c3nc12,?,25.1µM,0,0,0,0
Cc1ccc(Cn2c(C)c3cnn(CC(=O)N4CCN(c5ccc(F)cc5)CC4)c(=O)c3c2C)cc1,?,0,-,0,-,?
O=C(O)c1ccc(/C=N/N2CCN(C3c4ccccc4-c4ccccc43)CC2)cc1,0[11.4 µM],0,?,0,-,44.7µM
O=C(CSC1=Nc2ccccc2C2=NC(CCC(=O)NC3CCCCC3)C(=O)N12)Nc1cccc(C(F)(F)F)c1 (stereo not drawn),0,0,-,0,-,0
COc1ccc2c(-c3ccccc3)cc(N3CCOCC3)nc2c1,1.3µM,0,0,25µM,-,25µM
CCN(CC)CCNc1ncnc2c1[nH]c1ccc(OC)cc12,-,-,-,-,0,0
N#C/C(=C\c1ccncc1)c1nc2ccccc2[nH]1,0,0,0,0,0,?
COc1cccc(NC(=O)C2CCN(S(=O)(=O)c3c(C)noc3/C=C/c3cccs3)CC2)c1,0,0,-,0,-,-
O=C(O)c1cc2c(ccc3ccccc32)oc1=O,-,-,-,-,-,0
COC(=O)c1cc(CN2C(=O)c3ccccc3C2=O)c(O)c([N+](=O)[O-])c1,0,0,0,0,-,56.2µM
COc1ccc(NC(=O)NNS(=O)(=O)c2ccc(Br)cc2)cc1,0,0,0,0,-,0
CCN(c1ccccc1)c1nc(=O)c2cccnc2s1,0,0,0,0,0,0
CCOC(=O)COc1ccc2c(C)cc(=O)oc2c1C(=O)c1ccccc1,0[11.4 µM],0,21.2µM,0,-,0
CCOC(=O)CC1(C)NC(C(=O)O)C(C)(C)S1 (stereo not drawn),5µM,0,0,0,-,-
COc1ccc(C(=O)COC(=O)c2ccccc2NS(=O)(=O)c2ccc(O)c([N+](=O)[O-])c2)cc1,?,0,?,0,0,56µM
COc1ccc(CN2CCC(N3CC(C)OC(C)C3)CC2)c(OC)c1 (stereo not drawn),0.794µM,0,0,39.8µM,-,31.6µM
CC(Sc1nnc(CC(C)c2ccccc2)n1N)C(N)=O (stereo not drawn),0,0,0,0,-,0
CC(C)C(C=Cc1ccccc1)=NNS(=O)(=O)c1ccccc1,-,-,0,-,-,-
CCc1nc2ccc(C(=O)NCc3cc(OC)ccc3OC)cc2nc1CC,0,0,-,0,-,0
Cc1ccc(S(=O)(=O)N2C(=O)[C@@H]3Cc4ccccc4CN3C2=O)cc1,7.9µM,0,0,0,-,0
Cc1oc2ccc(O)c(CN3CCCCCC3)c2c1C(=O)Nc1cccc(C(F)(F)F)c1,0,0,-,0,-,?
Cc1c(O)c(CN2CCCC2)cc2c1oc(=O)c1ccccc12,?,0,0,0,0,0
CC/C(=N\Nc1ccc([N+](=O)[O-])cc1)c1ccccc1,?,?,17µM,0,0,?
C#CCOCCOCCOCCNc1nc(N2CCN(C(=O)[C@H](CCCCN)n3cc([C@@H](N)C(C)CC)nn3)CC2)nc(N2CCN(C(=O)[C@H](CCCCN)n3cc([C@@H](N)CC(C)C)nn3)CC2)n1 (stereo partly drawn),?,0,0,0,0,71µM

# Source: PubChem BioAssay (National Center for Advancing Translational Sciences (NCATS))
